The panel holds about 83,000 compounds, 20% with a hit somewhere; the sample as a whole holds those more often.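 Method: cells in 96-well plates; compound added at one concentration; 48 h incubation; percent growth measured; values under 10 scored active.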 Values without a mark were called inactive. Calls of active or inactive are those of the source.
Tests used:
Assay in all cases: NCI-60 one-dose screen, 48 h (100 = growth as untreated, 0 = no growth, -100 = all killed)
Details in all cases: 10 µM unless noted
[1] = tested on: HCT-15 colon
[2] = tested on: HT29 colon
[3] = tested on: SNB-75 CNS
[4] = tested on: U251 CNS
[5] = tested on: PC-3 prostate
[6] = tested on: SK-MEL-5 melanoma
[7] = tested on: UACC-62 melanoma
[8] = tested on: LOX IMVI melanoma
[9] = tested on: SK-MEL-28 melanoma
[10] = tested on: SK-MEL-2 melanoma
[11] = tested on: EKVX NSCLC
[12] = tested on: SN12C renal
[13] = tested on: UO-31 renal
[14] = tested on: TK-10 renal
[15] = tested on: ACHN renal
[16] = tested on: CAKI-1 renal
[17] = tested on: A498 renal
[18] = tested on: CCRF-CEM leukemia
[19] = tested on: MOLT-4 leukemia
[20] = tested on: SNB-19 CNS

Row | Compound | growth [1] | growth [2] | growth [3] | growth [4] | growth [5] | growth [6] | growth [7] | growth [8] | growth [9] | growth [10] | growth [11] | growth [12] | growth [13] | growth [14] | growth [15] | growth [16] | growth [17] | growth [18] | growth [19] | growth [20]
1 | COc1cc(C2CC(c3ccc(C)cc3)=NN2C=O)ccc1Oc1nc2c(c(=O)n(C)c(=O)n2C)n1C (configuration not stated) | 94.3% | 72.6% | 93% | 92.7% | 74.3% | 58.1% | 94.5% | 60.6% | 106% | 121% | 80.1% | 52.4% | 63.1% | 113% | 88.1% | 79.2% | 76.9% | 83.8% | 67.2% | 
2 | CCn1c(=O)c(C(=O)NCCCO)c(O)c2ccccc21 | 103% | 109% | 96.8% | 98.1% | 101% | 94.2% | 94.4% | 98.5% | 118% | 112% | 65.6% | 104% | 86.9% | 180% | 102% | 116% | 109% | 103% | 100% | 
3 | CC(C)(C)c1nn(-c2ccccc2)c2c1C(=O)CSC(c1ccccc1Cl)N2 (configuration not stated) | 25.1% | 18.5% | -1.74% (active) | 33.2% | 15.5% | 11.6% | 38.7% | 35.5% | 47.3% | 45.5% | 30.8% | 53.8% | 29.2% | 77.5% | 53.7% | 10% | 56.9% | 11.4% | 20.9% | 
4 | O=C(O)C(CCc1ccccc1)NCc1ccccc1 (configuration not stated) | 99.2% | 96.2% | 90.3% | 107% | 91.3% | 109% | 94.5% | 92% | 107% | 94.9% | 102% | 93% | 77.8% | 91% | 95.8% | 100% | 86.2% |  | 108% | 
5 | CC[C@H](C)[C@H](N)C(=O)O | 107% | 109% |  | 107% | 99.1% | 101% | 102% | 98.7% | 109% | 109% | 107% | 101% | 83.9% | 121% | 103% | 95.6% | 91% |  | 116% | 105%
6 | C[N+](C)(C)CCCCCCCCCC[N+](C)(C)C | 107% |  | 89.3% | 91.1% | 89.3% | 97.4% | 91.7% | 84.7% | 104% |  | 96.3% | 85.9% | 96.1% |  | 112% | 104% | 123% | 72.4% | 99.4% | 98.7%
7 | COc1cnc2c(c1)C(=O)c1c-2n(CCCNC(C)C)c(=O)c2cc(Cl)ccc12 | -47.2% (active) | -90.6% (active) |  | -86.6% (active) | -51.7% (active) | -81.3% (active) | -62.8% (active) | -88.1% (active) | -89.7% (active) | 70.2% | -32.7% (active) | 17.3% | -81.7% (active) | -89.1% (active) | -100% (active) | 28.8% | -2.79% (active) | -41.1% (active) | -47% (active) | -23.2% (active)
8 | COC1(OC)C2(Cl)CCC1(Cl)C(Cl)=C2Cl | 95% | 101% |  | 97.8% | 100% | 102% | 101% | 94.2% | 107% | 95.2% | 104% | 96.8% | 94.6% | 119% | 109% | 109% | 91% | 103% | 105% | 105%
9 | CCN(CC)c1ccc(/C=N/N=C(N)N)cc1 | 41.2% | 9.78% (active) |  | 46.9% | 30.7% | 40.2% | 48.4% | 55.5% | 61.7% | 49.1% | 76.5% | 67.3% | 51.4% | 63.4% | 43.6% | 45.1% | 43.9% | 36% | 49.1% | 73.6%
10 | O=C(/C=C/c1ccco1)c1ccccc1O | 93.1% | 112% |  | 109% | 95.9% | 111% | 103% | 95.2% | 111% | 108% | 104% | 102% | 87.5% | 122% | 102% | 99.3% | 106% | 76.5% | 118% | 
11 | CCSCC1CC(O)(c2ccccc2)C(c2ccccc2)C(c2ccc(F)cc2)O1 (configuration not stated) | 3.78% (active) | -18.7% (active) |  | -11.8% (active) | -21.1% (active) | -84.2% (active) | -44.4% (active) | -64.5% (active) | -39.4% (active) | -0.854% (active) | 0.894% (active) | -22.9% (active) | -0.34% (active) | -15.4% (active) | -14.3% (active) | -13.5% (active) |  | 2.04% (active) | -48.2% (active) | 8.78% (active)
12 | CC(=O)NC1C(O[C@H]2C[C@H]3[C@@H]4CC=C5C[C@@H](O)CC[C@]5(C)[C@H]4CC[C@]3(C)[C@H]2[C@H](C)C(=O)CCC(C)C)OCC(O)C1O (some centres not stated) | 30.5% | 36.8% |  | 28% | 26.5% | 24.8% | -20.3% (active) | 27.2% | -14.3% (active) | -15.9% (active) | 46.3% | 89.6% | 1.5% (active) | 60.4% | 44.3% | 30.2% | -20.3% (active) | 11.5% | -8.22% (active) | 57.5%

— PubChem BioAssay (NCI)
